Source: PubChem (University of Kansas High Throughput Screening Laboratory)
Pf apPOL inh – Pf-apPOL DNA polymerase inhibition | Recombinant Pf-apPOL, molecular beacon fluorescence, 1.5 h | inhibition, % at 10 µM | 210,000 tested, 0.25% active
mHTT-CaM PPI inh – inhibitors of human mutant huntingtin-calmodulin interaction; AlphaScreen His-mHTT/GST-CaM binding, luminescence; inhibition, % at 15 µM; 190,000 tested, 3.6% active;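 note: 0% = both proteins with DMSO and 100% = one protein alone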
* marks the source's active call; other numbers are inactive results; . = no result shown. Compounds with a hit are over-represented: about 3.6% of the library has one in this group of screens. Cut-off read from the data, not from the text of the source: active = inhibition above about 50%; inactive = the rest.

SMILES | Pf apPOL inh | mHTT-CaM PPI inh
CCSC1=C(C#N)C(Cc2ccccc2)C2=C(CCCC2=O)N1 (stereo not drawn) | -5 | -12
Cc1ccc(C(=O)N2CC=C(C(=O)NC3CC3)CC2)c(C)c1 | -1 | 5
COc1cc(S(=O)(=O)n2cnc3cc(C)c(C)cc32)c(C)cc1C | -55 | 18
CC1(C)OC(=O)C(=Cc2ccc(-c3cccc(Cl)c3)o2)C(=O)O1 | 6 | 55*
O=C(c1ccccc1)N1CCN(c2nc(-c3ccccc3)cs2)CC1 | -7 | 23
O=C(/C=C(/Nc1ccccc1)c1ccccc1)c1ccccc1 | -3 | 27
COc1cccc(-n2nc(C(=O)N3CCN(c4cccc(Cl)c4)CC3)c3ccccc3c2=O)c1 | -2 | 61*
CC(C)c1ccc(/C=c2\sc3nc(=O)c(Cc4ccccc4)nn3c2=O)cc1 | -5 | 3
COc1ccc(OC)c(NC(=O)c2c(NC(=O)CN3CCOCC3)sc3c2CCC3)c1 | -2 | 7
N=C1S/C(=C\c2ccc(-c3cccc(C(F)(F)F)c3)o2)C(=O)N1c1nonc1N | -3 | 56*
O=C(Nc1ccccc1O)/C(=C1\Nc2ccc([N+](=O)[O-])cc2N1)[N+](=O)[O-] | 5 | 20
Cc1ccc(C2=NN(C(=O)CCC(=O)O)C(c3ccc(Br)cc3)C2)cc1 (stereo not drawn) | 72* | 11
COCCn1c(CC2CCN(C(=O)c3cc(Cl)ccc3OC)C2)nc2cccnc21 (stereo not drawn) | -3 | 5
COc1cccc(NC(=O)c2cc(Br)ccc2OC)c1 | -1 | -6
COCCCNC(=O)c1cnn2c(C)c(Cc3ccccc3F)c(C)nc12 | -9 | 1
CCN1C(=O)/C(=C2\C=Cc3ccccc3N2CC)SC1=Nc1ccc(N2CCOCC2)cc1 | -3 | 0
COc1ccc(CN2CCc3nc(N4CCC(C)CC4)ncc3C2)c(OC)c1 | 3 | 74*
CCn1cc2c(c1-c1ccccc1)c(=O)n(C)c(=O)n2C | 6 | -4
Oc1ccc2ccccc2c1C1Nc2cccc3cccc(c23)N1 | . | 89*
CN(C)c1ccc(CN2CCc3nc(Nc4ccc(F)cc4)ncc3C2)cc1 | 0 | 21
COc1ccc(NC(=O)COc2ccc(C)cc2Br)cc1OC | 1 | 26
Cc1ccc(Cl)cc1N1CCN(c2ncnc3c2nc2n3CCCCC2)CC1 | -5 | 99*
CCN(CC)S(=O)(=O)N1CCC(C(=O)NC2CCCc3ccccc32)CC1 (stereo not drawn) | -7 | -13
O=C(Nc1nccs1)C1CCC(CNS(=O)(=O)c2ccc(Br)s2)CC1 (stereo not drawn) | -7 | 3
O=C1S/C(=C\c2ccc(F)cc2)C(=O)N1CNc1ccccc1 | -2 | 57*
SMILES | Pf apPOL inh | mHTT-CaM PPI inh
CNc1ccc([N+](=O)[O-])cc1-n1cc2c(c1-c1ccc(OC)cc1)c(=O)n(C)c(=O)n2C | -3 | 36
CCOc1ccccc1CN1CCc2nc(Nc3ccc(OC)cc3OC)ncc2C1 | -6 | 55*
Cc1cc(C(=O)NCC(C)C)nc2cc(-c3ccccn3)nn12 | -3 | -11
CCCC(=O)Nc1nc2n(n1)C(c1ccccc1)C=C(c1ccccc1)N2 (stereo not drawn) | 1 | 44
COc1cccc(NC(=O)NCc2cc(C)oc2C)c1OC | 3 | 8
Cc1ccc(S(=O)(=O)N=C2C=CC(=O)C=C2)c(C)c1 | -7 | 39
CCOc1ccc(C(=O)Nc2ccc(NC(=O)c3ccco3)c(OC)c2)cc1 | -7 | 3
CC(C)NC(=O)CN1CCN(C(=O)Nc2ccc(Cl)cc2)CC1=O | -3 | -8
COc1ccc(OC)c(CN2CCc3nc(Nc4ccc5c(c4)OCCO5)ncc3C2)c1 | 4 | 50*
O=C1C=CC(=NS(=O)(=O)c2ccc(F)cc2)c2ccccc21 | -4 | 100*
O=[N+]([O-])/C=C/c1ccc(-c2ccc(Cl)cc2)o1 | 4 | 84*
O=C(c1ccccc1F)N1CCN(C2=NN=C(c3ccccc3)CS2)CC1 | -7 | 92*
Cc1ccc(N(CC(O)Cn2nnc3ccccc32)S(=O)(=O)c2ccccc2)cc1 (stereo not drawn) | -6 | 9
Brc1ccc(N=Nc2ccc(Br)cn2)nc1 | . | 5
COc1ccccc1N=c1oc2ccc(Cl)cc2cc1C(=O)Nc1nccs1 | 1 | 4
COc1ccccc1OCCNC(=O)C1CCc2nc(N3CCCCC3)ncc2C1 (stereo not drawn) | -5 | 0
O=S(=O)(c1ccc(Br)cc1)N1CCc2ccccc2C1 | -2 | -11
CC(C)(C)c1cc(N)c(C#N)s1 | -2 | .
CC(=O)Nc1cccc(N=Cc2cc(Cc3ccccc3Cl)cc([N+](=O)[O-])c2O)c1 | -3 | 98*
COC(=O)[C@H]1CC=C[C@H]2CCN(Cc3ccc(Cl)c(Cl)c3)C(=O)[C@@H]12 | -6 | 68*
Cc1cccc(C2=NC3(CCN(CC(=O)Nc4ccc(F)cc4)CC3)NC2=O)c1 | 5 | 69*
Cc1sc2nc(SCC(=O)c3ccc(O)c(O)c3)[nH]c(=O)c2c1C | -1 | 68*
O=C(COc1ccccc1)N1CCCC(c2n[nH]c(C3CC3)n2)C1 (stereo not drawn) | -2 | 2
O=[N+]([O-])c1cccc(C2CC(c3ccccc3F)n3ncnc3N2)c1 (stereo not drawn) | 2 | 7
Cc1nnc(C2CCCN(C(=O)c3cc(-c4cccs4)[nH]n3)C2)s1 (stereo not drawn) | -10 | -8
SMILES | Pf apPOL inh | mHTT-CaM PPI inh
O=C(c1ccc2nsnc2c1)N1CCN(C(=O)C2CC2c2cccs2)CC1 (stereo not drawn) | -6 | -6
C=CCN1C(=O)/C(=C2/SC(N3CCCCC3)=NC2=O)c2cc(Br)ccc21 | -4 | 52*
O=C(NC(Nc1ccccc1)C(Cl)(Cl)Cl)c1cccc(Cl)c1 (stereo not drawn) | -1 | 23
O=C(COc1ccccc1)NC(c1ccc([N+](=O)[O-])cc1)c1cc(Cl)c2cccnc2c1O (stereo not drawn) | -8 | 32
O=C(/C=C/c1ccc2c(c1)OCO2)c1ccc(NC(=O)c2ccco2)cc1 | -1 | 32
Cc1ccc(-c2noc(C3CCN(CC(=O)NC(C)(C)C)CC3)n2)cc1 | -5 | -4
O=C(Cc1ccc(F)cc1)NCCOc1ccc(-c2ccc(F)cc2)nn1 | 0 | 0
COc1ccc(CN2CCc3nc(N4CCN(c5ccc(F)cc5)CC4)ncc3C2)cc1 | -3 | 0
Cc1cc(O)cc2c1C(=O)C(=Cc1ccccc1)O2 | -12 | 0
CCC(=O)NC(c1ccc(Cl)cc1)c1ccc2cccnc2c1O (stereo not drawn) | -3 | 100*
CN1C(=O)C2CCCCN2c2ccc(C(=O)N3CCN(c4cccc(Cl)c4)CC3)cc21 (stereo not drawn) | 2 | 99*
O=C1NC(=O)C(=Cc2ccccc2Br)S1 | 12 | -13
CC(=NCCCN1CCOCC1)c1c(-c2ccccc2)[nH]n(-c2nc3ccccc3s2)c1=O | -3 | 51*
CCCCC1(CO)C(=O)N(c2ccccc2)N(c2ccccc2)C1=O | -12 | .
